Compounds with a hit are over-represented: about 4.2% of the library has one in this group of screens.
TCR act: T cell receptor activation; Potency, µM (top dose mostly 9.22 µM), without a hit: at the top dose activation of IL-2 secretion, hits mostly activators; AID 504894; primary human leukocytes, anti-CD3, IL-2 HTRF, 48 h; 330,000 tested, under 10 active; also: % of control where 0% means no effect
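48 hr co-incubation of compounds, a-CD3 beads and primary human leukocytes; IL-2 quantified homogeneously by HTRF with anti-IL-2 K and d2 conjugates.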
ClpP mod: qHTS Assay for Activators of ClpP. 340,000 tested, 1.9% active. Potency, µM (titrated, usually from 57.5 µM), inactives show at the top dose activity change, negative = active. purified B. subtilis ClpP, FRET peptide cleavage, 20 min. ATP-dependent Clp protease proteolytic subunit (Bacillus subtilis (strain 168)), P80244. AID 651965, 2013; active = well fitted falling curve with a large enough effect; inconclusive = small, poorly fitted or top-dose-only effect; inactive = no such curve, though single readings can be large or run the other way; also: potency is read from the fitted curve at half-maximal effect; the source files actives as falling curves though it sought activators and does not explain the sign; nearly all actives have a fitted effect of over 65% in size
Target sequence (P80244 whole entry, looked up): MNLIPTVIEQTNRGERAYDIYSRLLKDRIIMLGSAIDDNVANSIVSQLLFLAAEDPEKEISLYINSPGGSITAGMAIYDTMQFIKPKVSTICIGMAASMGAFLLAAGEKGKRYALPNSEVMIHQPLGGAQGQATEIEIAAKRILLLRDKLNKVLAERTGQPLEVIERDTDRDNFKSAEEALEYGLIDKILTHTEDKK
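Purified B. subtilis ClpP, 10 microg/mL final in Tris/HCl pH8 with KCl, BSA, glycerol and Tween-20, cleaved an Abz/nitrotyrosine-quenched decapeptide. Fluorescence (ex 320, em 430) was read at 0 and 20 min at room temperature. Delta was normalized to 5.8 microM ADEP and DMSO/no-enzyme controls.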
uPA surface inh: cell surface uPA generation inhibition; cell surface uPA generation assay, qHTS; Potency, µM (highest dose often 38.3 µM), inactives show top-dose activity change, negative = inhibition, hits mostly inhibitors; 330,000 tested, 0.31% active; AID 540303; active = well fitted inhibition curve with a large enough effect; inconclusive = small, poorly fitted or top-dose-only effect; inactive = no such curve, though single readings can be large or run the other way; tested in mouse RAW 264.7 cells; also: potency is read from the fitted curve at half-maximal effect; % is scaled to controls: 0 for no effect and ±100 for the full control effect; nearly all actives have a fitted effect of over 55% in size
Sfp inh: Sfp phosphopantetheinyl transferase inhibition. Biochemical Sfp PPTase activity, qHTS. Potency, µM, for inactives: largest response in the series, negative = inhibition, most hits filed as inhibitors. Q9F4F7. 310,000 tested, 3.5% active. AID 1490;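 also: the enzyme is Sfp with the accession as filed and its product quenches rhodamine fluorescence; potency is read from the fitted curve at half-maximal effect; 0% = enzyme reaction without inhibitor and -100% = no enzyme wells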
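After 15 min at room temperature with compound, 15 nM Sfp received 5 uM rhodamine-CoA plus 12.5 uM BHQ-2-ybbR (50 mM Hepes pH 7.6, 10 mM MgCl2). Rate came from the fluorescence difference over 30 min, ex 525/em 598 nm.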
An asterisk follows results filed as active; ? = inconclusive; . = not tested or not shown; ! = a repeat was not active; [ ] = remark or other dose. Unless noted, calls follow the shape of the dose curve; as a rule, active = well fitted curve in the direction sought with a large enough effect; inconclusive = small, poorly fitted or top-dose-only effect, or another doubt; inactive = no such curve, though single readings can be large; an effect the other way counts as inactive or inconclusive.

SMILES | TCR act | ClpP mod | uPA surface inh | Sfp inh
CC(OC(=O)c1ccc(S(=O)(=O)NCc2ccco2)cc1)C(=O)Nc1ccc(Cl)cn1 (stereo not given) | 4%[46.1 µM] | -1% | -7% | -8%
CNC(=O)C1CN(C(=O)c2cccc(S(=O)(=O)N3c4ccccc4CC3C)c2)c2ccccc2O1 (stereo not given) | . | 0% | 8% | .
Cc1cccc(-n2nc(C)c3c(C(=O)O)cc(-c4cccs4)nc32)c1 | 1% | . | -2% | 3%
CC(NC(=O)Nc1ccc(Cl)c(Cl)c1)C(c1ccccc1)N1CCOCC1 (stereo not given) | -9%[46.1 µM] | 0% | 5µM* | 2%
Cc1sc(/C=C2\C(=O)ON=C2c2ccccc2)cc1Br | 4%[46.1 µM] | . | . | 11%
Cc1nn(C)c2nc(NNC(=O)Nc3cc(Cl)nc(Cl)c3)cc(C(C)C)c12 | . | . | . | -30%
COC(=O)C(Cc1c[nH]c2ccccc12)NC(=O)c1cc(-c2ccc(OC)c(OC)c2)oc1C (stereo not given) | 0%[46.1 µM] | -4% | -13% | 32µM*
Cn1c(SCC(=O)c2ccc3c(c2)Cc2ccccc2-3)nnc1-c1cccc(N)c1 | 12% | -3% | -2% | 13%
O=C(COc1ccccc1)NC(NC(=S)Nc1ccccc1C(=O)O)C(Cl)(Cl)Cl (stereo not given) | 0% | 35µM* | 8% | -15%
COc1cc(C(=O)Nc2cc3c4c(c2)CC(=O)N4CCC3)cc(OC)c1OC | 0% | 16µM* | 1% | .
CCOC(=O)c1cnn(-c2cc(Oc3ccccc3C)ncn2)c1N | -1% | -3% | 5% | 50µM*
CCc1nnc(NC(=O)CCC(=O)Nc2ccc(Cl)cc2)s1 | 2% | . | -2% | 8%
CN1C(=O)C2(c3ccccc31)N(c1ccc(Br)cc1)C(=O)CS2(=O)=O (stereo not given) | . | 1% | . | .
Cn1nnnc1Sc1ncnc2scc(-c3ccccc3Cl)c12 | 3% | . | 10µM* | .
CC12CCC(=O)N1C(C(=O)Nc1cccc(S(=O)(=O)N3CCCCCC3)c1)CS2 (stereo not given) | -3% | 28µM* | -1% | .
Cc1ccccc1Nc1nc(CSc2nnnn2-c2ccccc2)cs1 | -9% | 0% | 6% | 45µM*
Clc1ccc2nccnc2c1 | . | -19% | . | .
Cc1ccc2c(c1)sc1nc(-c3cc4ccccc4oc3=O)cn12 | . | -5% | . | .
C=CCOC(=O)c1cc(-c2ccc(/C=C3\C(=O)NC(=O)C(C#N)=C3C)o2)ccc1Cl | 2% | -11% | 0% | 50µM*
Cc1ccc2[nH]c(=O)c(C(c3nnnn3CC3CCCO3)N3CCc4ccccc4C3)cc2c1 (stereo not given) | 0% | -19% | . | 22µM*
CC(=O)c1cccc(NC(=O)Cn2c(-c3cncs3)nc3ccccc32)c1 | . | -8% | . | .
O=c1[nH]c2ccc(Cl)cc2c(O)c1Cc1ccccc1 | -3% | . | -1% | 50µM*
Cc1cc(C)cc(NC(=O)C2CCN(c3nccs3)CC2)c1 | 7% | 1% | 3% | 89µM*
CCc1cccc(NC(=O)Nc2cccs2)c1 | 2% | -3% | 5% | 32µM*
CCOc1ccc(CNC(=O)c2ccc3c(c2)nc2n3CCC(C)C2)cc1OC (stereo not given) | . | 1% | . | .
SMILES | TCR act | ClpP mod | uPA surface inh | Sfp inh
CC1(C)CC(=O)C(=Cc2cn(CCC#N)nc2-c2ccc(Cl)cc2)C(=O)C1 | 0%[46.1 µM] | 2% | 20% | 79µM*
CCn1cc(C(=O)NCc2ccc(C)o2)c2cc(OC)c(OC)cc2c1=O | 0% | -10% | 3% | 35µM*
COC(=O)c1ccc(CSc2n[nH]c(=S)s2)o1 | 0% | -2% | 4% | -27%
CC(C)CN1CCN(Cc2c[nH]c3ccccc23)CC1CCO (stereo not given) | 2% | 0% | -2% | 7%
O=C(Cn1c(=O)n(Cc2ccc(C(=O)NCc3ccc4c(c3)OCO4)cc2)c(=O)c2ccccc21)Nc1ccccc1F | . | 4% | . | .
CCC/C=N/Nc1nnc(Cc2ccc(OC)c(OC)c2)c(=O)[nH]1 | -6% | . | 0% | 45µM*
CC(C)CNC(=O)CSc1nc2scc(-c3ccccc3)c2c(=O)[nH]1 | -1%[46.1 µM] | 22µM* | 17% | 7%
COc1ccc(N2CCN(CCCNC(=O)Cn3c(-c4cccs4)cc4ccccc43)CC2)cc1 | . | 4% | . | .
CCOC(=O)c1sc2nc(N3CCCC3)c3c(c2c1N)CC(C)(C)OC3 | . | 32µM* | -1% | -24%
CCOc1ccccc1CNC(=O)c1oc2c(c1C)-c1[nH]ncc1CC2 | . | -30% | . | .
Cc1ccc2c(C)ccc(O)c2n1 | 2% | -6% | -5% | 45µM*
COc1ccc(CNC(=S)Nc2ccc(S(N)(=O)=O)cc2)cc1 | 4% | 1% | 6% | 50µM*
COCCCn1c(=O)c2ccccc2n(Cc2ccccc2)c1=O | -11% | -22% | 4% | -19%
O=S1(=O)N=C(Nc2nncs2)c2ccccc21 | -6% | -4% | . | 50µM*
Cc1ccc(NC(=O)c2ccc(-c3nn(C)c(=O)c4ccccc34)cc2)cc1 | -1% | 30% | -3% | 79µM*
NC(N)=Nc1nc2ccc(Cl)cc2c(=O)[nH]1 | 2% | . | 0% | 13%
COc1cc(C[C@@H](C)[C@@H](C)Cc2ccc(O)c(OC)c2)ccc1O | 1% | -4% | -1% | .
COc1ccc(NS(=O)(=O)c2cc(NC(=O)/C=C/c3cccs3)ccc2N2CCOCC2)cc1 | -4%[46.1 µM] | 28µM* | -7% | 12%
O=[N+]([O-])c1ccccc1/C=N/n1c(-c2cccnc2)n[nH]c1=S | 1%[46.1 µM] | -1% | -1% | ?
Cc1ccc(-c2noc(/C=C/c3ccccc3)n2)cc1 | . | -8% | 7% | -17%
O=C(c1ccc(COc2ccccc2[N+](=O)[O-])o1)N1CCCCC1 | -3% | 0% | . | 16%
C/C=C(\C)C(=O)N1CC2(CC(c3cccc(NC(=O)CC(c4ccccc4)c4ccccc4)c3)=NO2)C[C@H]1C(N)=O (stereo not given in full) | . | . | . | -5%
Cc1cccc(-c2nsc(SCC(=O)N3CCCC3)n2)c1 | -4% | 1% | -7% | ?
N#Cc1c(N2CCCCC2)nc(N2CCCCC2)c2c1CCN(Cc1ccccc1)C2 | -1% | 11µM* | . | 3%
CCn1c(CNc2nc3ccccc3n2C(C)C)nc2ccccc21 | 2% | -1% | 9% | 10%
SMILES | TCR act | ClpP mod | uPA surface inh | Sfp inh
CCn1c(N)c(C(=O)NCc2ccco2)sc1=S | 4% | 2% | -2% | 22µM*
COc1cc(-c2nnc(SCC3(c4ccc(Br)cc4)OCCO3)o2)cc(OC)c1OC | -5% | 28µM* | -10% | -18%
COc1ccc(NC(=O)Cn2ncc3c([nH]c4ccccc43)c2=O)cc1Cl | . | -1% | . | .
CCCCCCSc1ccc(-c2nc3ccc(C)cn3c2NCc2ccccc2)cc1OC | -12% | 3% | 2% | .
COC(=O)C1=C(O)/C(=C\c2ccc(CNC(=O)C(=O)Nc3ccc(C)cc3)o2)N=C1C | 12% | -3% | 1% | 13µM*
O=C(Nc1ccon1)C1CCN(S(=O)(=O)c2cccs2)CC1 | 1%[46.1 µM] | 25µM* | -8% | 22%
CN(C)S(=O)(=O)c1ccc(NC(=O)c2cc(-c3cccs3)nc3ccccc23)cc1 | 3%[46.1 µM] | 16µM* | -6% | -8%
Cc1ccc(/C=N/NC(=O)c2cccc3ccccc23)o1 | 7% | . | -3% | -17%

Bioassay records as filed in PubChem BioAssay.
